# Experimental data published in PubChem BioAssay (Tox21).
# Values joined by “and” are separate entries in the source; they are usually repeats but may differ in a detail not shown here. Equal values may be shown once. Inconclusive results are not listed. Unmarked numbers belong to inactive results. Active and inactive are the calls of the source. The call rests on the fitted dose curve; in most records, active means well fitted curve in the direction sought with a large enough effect in the repeat runs; inconclusive means weak or mixed curves; inactive means no such curve, though single readings can be large; an effect the other way counts as inactive or inconclusive.
# Test system: not listed separately
# Experiment: qHTS assay to identify small molecule antagonists of the constitutive androstane receptor (CAR) signaling pathway - cell viability counter screen (AID 1224837); further: nearly all actives have a fitted effect of over 45% in size
# Conditions: HepG2-CYP2B6-hCAR viability, CellTiter-Fluor, 23 h, co-treated with 50 nM CITCO; series mostly up to 92.4 µM; activity change, negative = cytotoxicity: at the top concentration
# How it was run: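 HepG2-CYP2B6-hCAR cells, 2500/well, 4 hr pre-incubation; compound titration, 15 conc.; CITCO 50 nM final; 23 hr, 37 C/5% CO2; CellTiter-Fluor, fluorescence intensity.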
# On the % scale 0 is the no-effect control and ±100 the full control effect; potency means the concentration at half of the fitted maximal effect.
Compound,"activity change, negative = cytotoxicity [%]",Potency
O=c1cccc[nH]1,2.05,
O=C1NCN(c2ccccc2)C12CCN(CCCC(c1ccc(F)cc1)c1ccc(F)cc1)CC2,,13.3 µM (active)
Cc1cnccn1,0.103,
CCOC(/C=C(\C)CCC=C(C)C)OCC,1.9,

# Molecular target: Nuclear receptor subfamily 1 group I member 3 (Homo sapiens) (UniProt Q14994)
# Sequence (Q14994 whole entry, looked up): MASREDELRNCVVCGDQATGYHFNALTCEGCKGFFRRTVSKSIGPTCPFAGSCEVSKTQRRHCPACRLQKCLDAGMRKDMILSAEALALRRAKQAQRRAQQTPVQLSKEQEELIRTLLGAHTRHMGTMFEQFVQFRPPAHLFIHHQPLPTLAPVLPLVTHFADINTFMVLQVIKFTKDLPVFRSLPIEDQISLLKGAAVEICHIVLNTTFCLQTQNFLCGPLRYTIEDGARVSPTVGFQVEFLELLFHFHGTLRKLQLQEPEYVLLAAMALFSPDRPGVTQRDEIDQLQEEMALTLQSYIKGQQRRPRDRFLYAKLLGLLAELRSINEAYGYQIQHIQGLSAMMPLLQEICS
# Experiment: qHTS assay to identify small molecule antagonists of the constitutive androstane receptor (CAR) signaling pathway (AID 1224838);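 further: HepG2 cells stably expressing hCAR with CYP2B6 luciferase reporter stimulated by CITCO; nearly all actives have a fitted effect of over 40% in size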
# Conditions: HepG2-CYP2B6-hCAR luciferase, CITCO-stimulated, 24 h; series mostly up to 92.4 µM; activity, negative = inhibition: at the top concentration
# How it was run: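 HepG2-CYP2B6-hCAR cells; 4 h pre-incubation; cpd (15 conc) + CITCO 50 nM final; 24 h, 37 C/5% CO2; ONE-Glo, luminescence.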
Compound,"activity, negative = inhibition",Potency
CC1(C)COCN1,-10.3%,
CCCCOC(=O)C(C)CC (centres undefined),-3.37%,
CO[Si](CCC1CCC2OC2C1)(OC)OC (centres undefined),3.98%,
Clc1ccc(C(c2ccccc2Cl)C(Cl)Cl)cc1 (centres undefined),,inactive
CC1=CCC(=O)O1,-4.46%,
COc1cccc(OC)c1O,18.7%,
C=C(C)CCCC,9.2%,
CCOCOCC,23.9%,
CCN=C1C=CC(=C(c2ccc(N(CC)CC)cc2)c2ccc(N(CC)CC)cc2)c2ccccc21,,6.08 µM (active)
CCCC(=O)OCC(COC(=O)CCC)OC(=O)CCC,-7.47%,
CCO[Si](C)(C)OCC,13.6%,
CS(C)(=O)=O,-6.96%,
CCCCCCCCCCCCN(CCO)CCO,,68.3 µM (active)
CC(C)=CCCC(C)O (centres undefined),-0.334%,
C#CC(O)CCC (centres undefined),7.38%,
C/C=C/C(=O)C1=C(C)CCCC1(C)C,58.8%,
CCc1cccc(CC)c1NC(=O)C(=O)O,3.18%,
COc1ccccc1C=O,2.74%,

Compound,"activity, negative = inhibition",Potency
CCOC(=O)CN,12.1%,
Cc1cccc(C)c1NC(=O)CN1CCN(CCCC(c2ccc(F)cc2)c2ccc(F)cc2)CC1,17.4% [at 42.5 µM],
O=C1OC(OC(=O)c2cccnc2Nc2cccc(C(F)(F)F)c2)c2ccccc21 (centres undefined),17.3% [at 42.5 µM],
C=CC/C=C/C/C=C/C/C=C/C,2.5%,
CCOC(OCC)C(=O)c1ccccc1,5.1%,
Oc1cc2ccccc2cc1O,23.9%,
Cc1cccc(N(C)C)c1,-3.95%,
CCCCCCCC/C=C/CCCOC(C)=O,5.87%,
Cc1cncc(C)c1,16.5%,
O=CC1CC1,-17.2%,
CCCCOCC,-6.92%,
CCc1cccc(CC)c1N(COC)C(=O)CS(=O)(=O)O,-5.19%,
O=c1cccc[nH]1,7.42%,
O=C1NCN(c2ccccc2)C12CCN(CCCC(c1ccc(F)cc1)c1ccc(F)cc1)CC2,,13.3 µM (active)
CSc1ccc2c(c1)N(CCC1CCCCN1C)c1ccccc1S2 (centres undefined),-5.11% [at 42.5 µM],
Cc1cnccn1,4.83%,
CCOC(/C=C(\C)CCC=C(C)C)OCC,-18.6%,

# Molecular target: Nuclear receptor subfamily 1 group I member 3 (Homo sapiens) (UniProt Q14994)
# Experiment: qHTS assay to identify small molecule agonists of the constitutive androstane receptor (CAR) signaling pathway (AID 1224839); further: nearly all actives have a fitted effect of over 15% in size;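 on activation: HepG2 cells stably carrying human CAR and a CYP2B6 luciferase reporter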
# Conditions: HepG2 hCAR CYP2B6-luciferase, agonist mode, 24 h; series mostly up to 92.4 µM; activation: at the top concentration
# How it was run: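 Using human hepatoma HepG2 cells engineered with hCAR and a CYP2B6-2.2kb reporter, 15-concentration compound series were incubated 24 h alongside PK11195 at 0.75 uM final, with luminescence quantified afterwards.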
Compound,activation,Potency
CC1(C)COCN1,2.13%,
CCCCOC(=O)C(C)CC (centres undefined),-0.499%,
CO[Si](CCC1CCC2OC2C1)(OC)OC (centres undefined),-0.116%,
Clc1ccc(C(c2ccccc2Cl)C(Cl)Cl)cc1 (centres undefined),,13.7 µM (active) and 11.9 µM (active)
CC1=CCC(=O)O1,2.54%,
COc1cccc(OC)c1O,6.61%,
C=C(C)CCCC,0.262%,
CCOCOCC,1.75%,
CCN=C1C=CC(=C(c2ccc(N(CC)CC)cc2)c2ccc(N(CC)CC)cc2)c2ccccc21,-26.5%,
CCCC(=O)OCC(COC(=O)CCC)OC(=O)CCC,-2.29%,
CCO[Si](C)(C)OCC,-1.18%,
CS(C)(=O)=O,-2.81%,
CCCCCCCCCCCCN(CCO)CCO,-13.2%,
CC(C)=CCCC(C)O (centres undefined),-2.14%,
C#CC(O)CCC (centres undefined),0.962%,
C/C=C/C(=O)C1=C(C)CCCC1(C)C,9.41%,
CCc1cccc(CC)c1NC(=O)C(=O)O,-0.623%,
COc1ccccc1C=O,-1.01%,

Compound,activation,Potency
CCOC(=O)CN,5.35%,
Cc1cccc(C)c1NC(=O)CN1CCN(CCCC(c2ccc(F)cc2)c2ccc(F)cc2)CC1,1.77% [at 42.5 µM],
O=C1OC(OC(=O)c2cccnc2Nc2cccc(C(F)(F)F)c2)c2ccccc21 (centres undefined),3.76% [at 42.5 µM],
C=CC/C=C/C/C=C/C/C=C/C,-0.249%,
CCOC(OCC)C(=O)c1ccccc1,0.473%,
Oc1cc2ccccc2cc1O,3.56%,
Cc1cccc(N(C)C)c1,-0.128%,
CCCCCCCC/C=C/CCCOC(C)=O,-0.3%,
Cc1cncc(C)c1,0.879%,
O=CC1CC1,-3.86%,
CCCCOCC,-1.44%,
CCc1cccc(CC)c1N(COC)C(=O)CS(=O)(=O)O,-0.677%,
O=c1cccc[nH]1,-0.0642%,
O=C1NCN(c2ccccc2)C12CCN(CCCC(c1ccc(F)cc1)c1ccc(F)cc1)CC2,-22.3% [at 42.5 µM],
CSc1ccc2c(c1)N(CCC1CCCCN1C)c1ccccc1S2 (centres undefined),,inactive
Cc1cnccn1,0.16%,
CCOC(/C=C(\C)CCC=C(C)C)OCC,0.46%,
